# According to article PMC7862700, “An all-to-all approach to the identification of sequence-specific readers for epigenetic DNA modifications on cytosine”:
# Key:
# Assay in all cases: DAPPL (digital affinity profiling via proximity ligation, sequencing); 10 mM Tris-HCl pH 7.5, 50 mM NaCl, 1 mM DTT, 4% glycerol, room temperature, 30 min; GST-TFs on glutathione beads, 16-mer random dsDNA library, 0.1% formaldehyde crosslink after washing; high values mean tight binding
# Conditions in all cases: protein: recombinant; tags: N-terminal GST; dsDNA, one strand shown
# [1] = target: T1, ELK4 (Homo sapiens, UniProt P28324-2 1-405)
# T1 sequence: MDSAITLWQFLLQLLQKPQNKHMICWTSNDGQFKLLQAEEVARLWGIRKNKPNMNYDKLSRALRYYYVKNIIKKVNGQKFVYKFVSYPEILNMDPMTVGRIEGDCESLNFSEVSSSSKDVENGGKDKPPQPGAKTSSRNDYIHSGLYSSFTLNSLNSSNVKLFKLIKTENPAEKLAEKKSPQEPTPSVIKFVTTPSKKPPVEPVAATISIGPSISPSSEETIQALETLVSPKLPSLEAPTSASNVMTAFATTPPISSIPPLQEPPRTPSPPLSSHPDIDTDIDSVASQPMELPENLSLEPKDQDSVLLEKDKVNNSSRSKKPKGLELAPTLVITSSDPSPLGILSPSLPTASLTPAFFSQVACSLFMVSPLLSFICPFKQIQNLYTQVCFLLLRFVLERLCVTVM
# Procedure, shortened: (§1)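 GST fusions of human transcription factors were expressed in yeast and captured with glutathione beads. Once given DNA barcodes and pooled alongside a tag-only sample, they were incubated for 30 min at room temperature with 200 nmole of a random double-stranded 16-mer DNA library in Tris/NaCl/DTT/glycerol buffer, then washed, crosslinked (0.1% formaldehyde), proximity-ligated, PCR-amplified and sequenced on an Illumina NextSeq500. The binding signal of each hexamer is its read frequency for a factor divided by its frequency for the tag-only sample.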
# [2] = target: T2, ELF3 (Homo sapiens, UniProt P78545 1-371)
# T2 sequence: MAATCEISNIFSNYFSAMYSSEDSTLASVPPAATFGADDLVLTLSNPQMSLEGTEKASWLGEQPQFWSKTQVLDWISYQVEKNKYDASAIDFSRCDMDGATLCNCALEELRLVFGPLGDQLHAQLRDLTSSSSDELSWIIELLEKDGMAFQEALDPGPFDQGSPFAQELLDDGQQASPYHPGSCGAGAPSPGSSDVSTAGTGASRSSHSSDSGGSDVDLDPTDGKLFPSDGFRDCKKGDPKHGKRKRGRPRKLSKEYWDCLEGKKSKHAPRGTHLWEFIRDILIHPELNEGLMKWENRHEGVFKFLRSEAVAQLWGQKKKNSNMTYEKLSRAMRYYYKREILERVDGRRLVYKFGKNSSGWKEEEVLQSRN
# Procedure, shortened: as §1
# [3] = target: ETV1 (Homo sapiens, UniProt P50549 1-477)
# Procedure, shortened: as §1
# [4] = target: T3, ERF (Homo sapiens, UniProt P50548 1-548)
# T3 sequence: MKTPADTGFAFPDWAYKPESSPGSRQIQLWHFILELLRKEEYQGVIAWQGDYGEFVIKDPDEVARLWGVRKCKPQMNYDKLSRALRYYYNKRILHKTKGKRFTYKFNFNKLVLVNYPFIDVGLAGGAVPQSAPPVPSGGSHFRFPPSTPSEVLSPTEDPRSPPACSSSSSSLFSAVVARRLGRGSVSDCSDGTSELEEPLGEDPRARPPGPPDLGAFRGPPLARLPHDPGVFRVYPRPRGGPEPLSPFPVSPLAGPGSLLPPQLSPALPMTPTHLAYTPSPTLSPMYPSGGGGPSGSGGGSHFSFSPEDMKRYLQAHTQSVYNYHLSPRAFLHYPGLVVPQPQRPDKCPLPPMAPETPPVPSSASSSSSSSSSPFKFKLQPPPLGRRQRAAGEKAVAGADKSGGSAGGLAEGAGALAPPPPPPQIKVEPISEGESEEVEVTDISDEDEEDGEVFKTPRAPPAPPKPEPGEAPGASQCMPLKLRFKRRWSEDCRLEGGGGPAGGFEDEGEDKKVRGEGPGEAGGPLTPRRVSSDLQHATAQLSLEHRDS
# Procedure, shortened: as §1
# [5] = target: T4, ETV3L (Homo sapiens, UniProt Q6ZN32 1-361)
# T4 sequence: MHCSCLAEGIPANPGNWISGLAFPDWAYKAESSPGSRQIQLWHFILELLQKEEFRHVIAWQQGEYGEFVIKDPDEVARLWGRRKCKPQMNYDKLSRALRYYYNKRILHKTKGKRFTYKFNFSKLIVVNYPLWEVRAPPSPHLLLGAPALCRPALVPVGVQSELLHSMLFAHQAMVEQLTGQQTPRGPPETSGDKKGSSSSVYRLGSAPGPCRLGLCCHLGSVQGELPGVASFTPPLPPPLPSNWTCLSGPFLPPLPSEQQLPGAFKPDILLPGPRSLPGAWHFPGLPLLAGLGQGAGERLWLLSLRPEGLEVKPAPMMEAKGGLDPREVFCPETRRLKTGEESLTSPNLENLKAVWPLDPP
# Procedure, shortened: as §1
# [6] = target: T5, ETS2 (Homo sapiens, UniProt P15036 1-469)
# T5 sequence: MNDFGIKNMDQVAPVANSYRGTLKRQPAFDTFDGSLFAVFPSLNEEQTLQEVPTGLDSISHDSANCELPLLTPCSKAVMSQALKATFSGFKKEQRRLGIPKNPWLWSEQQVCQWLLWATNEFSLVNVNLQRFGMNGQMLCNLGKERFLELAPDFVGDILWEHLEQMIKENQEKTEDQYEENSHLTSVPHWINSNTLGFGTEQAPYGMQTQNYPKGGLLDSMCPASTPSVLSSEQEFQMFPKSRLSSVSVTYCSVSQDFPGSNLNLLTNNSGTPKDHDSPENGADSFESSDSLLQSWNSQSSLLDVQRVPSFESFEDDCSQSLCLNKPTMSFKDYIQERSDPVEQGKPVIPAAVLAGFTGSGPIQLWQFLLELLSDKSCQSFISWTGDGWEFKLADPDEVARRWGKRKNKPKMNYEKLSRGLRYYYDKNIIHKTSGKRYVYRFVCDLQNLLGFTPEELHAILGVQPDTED
# Procedure, shortened: as §1
# [7] = target: T6, SPDEF (Homo sapiens, UniProt O95238 1-335)
# T6 sequence: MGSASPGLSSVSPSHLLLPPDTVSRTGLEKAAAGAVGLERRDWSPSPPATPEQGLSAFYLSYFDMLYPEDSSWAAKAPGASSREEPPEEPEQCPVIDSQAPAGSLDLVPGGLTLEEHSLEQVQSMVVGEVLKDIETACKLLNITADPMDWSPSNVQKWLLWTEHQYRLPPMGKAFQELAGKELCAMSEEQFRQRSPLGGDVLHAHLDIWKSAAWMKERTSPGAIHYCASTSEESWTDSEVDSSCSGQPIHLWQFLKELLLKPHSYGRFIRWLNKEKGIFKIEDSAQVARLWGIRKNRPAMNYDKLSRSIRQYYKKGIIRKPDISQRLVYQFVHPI
# Procedure, shortened: as §1
# [8] = target: T7, ETV7 (Homo sapiens, UniProt Q9Y603 1-341)
# T7 sequence: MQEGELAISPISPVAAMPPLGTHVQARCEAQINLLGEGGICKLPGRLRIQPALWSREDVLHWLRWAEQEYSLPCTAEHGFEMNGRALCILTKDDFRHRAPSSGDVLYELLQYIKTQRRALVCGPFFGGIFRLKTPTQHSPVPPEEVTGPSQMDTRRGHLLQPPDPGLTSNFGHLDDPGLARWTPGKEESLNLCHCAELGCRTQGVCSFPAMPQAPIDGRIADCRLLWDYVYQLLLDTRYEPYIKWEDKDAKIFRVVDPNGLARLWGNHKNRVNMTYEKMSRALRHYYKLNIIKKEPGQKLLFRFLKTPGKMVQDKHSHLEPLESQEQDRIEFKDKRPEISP
# Procedure, shortened: as §1
# [9] = target: T8, ETV3 (Homo sapiens, UniProt P41162-2 1-143)
# T8 sequence: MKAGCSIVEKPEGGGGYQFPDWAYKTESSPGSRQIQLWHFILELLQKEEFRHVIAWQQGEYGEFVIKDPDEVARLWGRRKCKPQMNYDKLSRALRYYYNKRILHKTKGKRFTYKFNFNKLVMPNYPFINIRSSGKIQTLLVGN
# Procedure, shortened: as §1
# [10] = target: ETV6 (Homo sapiens, UniProt P41212 1-452)
# Procedure, shortened: as §1
# Chain of ETV6 (P41212 whole entry): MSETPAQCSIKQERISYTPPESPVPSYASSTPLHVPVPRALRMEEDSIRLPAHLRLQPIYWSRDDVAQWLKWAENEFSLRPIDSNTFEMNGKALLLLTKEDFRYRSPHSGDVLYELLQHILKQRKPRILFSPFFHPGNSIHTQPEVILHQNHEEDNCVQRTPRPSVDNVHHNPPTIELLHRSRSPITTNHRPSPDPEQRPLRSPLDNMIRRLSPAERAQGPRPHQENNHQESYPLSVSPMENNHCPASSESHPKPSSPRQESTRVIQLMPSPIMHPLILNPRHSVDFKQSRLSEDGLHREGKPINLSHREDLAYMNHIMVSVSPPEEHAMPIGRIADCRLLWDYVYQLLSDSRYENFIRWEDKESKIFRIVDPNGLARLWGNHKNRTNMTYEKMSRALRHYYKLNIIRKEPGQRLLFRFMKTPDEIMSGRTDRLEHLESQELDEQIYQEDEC
# Chain of ETV1 (P50549 whole entry): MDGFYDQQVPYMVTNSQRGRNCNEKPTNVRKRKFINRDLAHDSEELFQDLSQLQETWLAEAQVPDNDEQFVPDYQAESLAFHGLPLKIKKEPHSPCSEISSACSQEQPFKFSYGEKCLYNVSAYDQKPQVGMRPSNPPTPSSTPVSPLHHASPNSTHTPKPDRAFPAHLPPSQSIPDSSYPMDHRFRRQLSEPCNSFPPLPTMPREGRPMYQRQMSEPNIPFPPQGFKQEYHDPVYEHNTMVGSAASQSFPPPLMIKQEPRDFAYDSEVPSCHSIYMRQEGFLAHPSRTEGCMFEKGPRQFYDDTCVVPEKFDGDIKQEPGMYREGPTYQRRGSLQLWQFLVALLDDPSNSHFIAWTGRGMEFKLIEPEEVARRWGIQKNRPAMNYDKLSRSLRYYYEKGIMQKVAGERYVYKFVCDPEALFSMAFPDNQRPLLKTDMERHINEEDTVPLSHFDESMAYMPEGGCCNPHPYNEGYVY
sequence,measurement,setting,value
CACAGC,binding signal,[1],"1.04 fold enrichment (6-mer frequency, TF over GST control)"
same,binding signal,[2],"1.04 fold enrichment (6-mer frequency, TF over GST control)"
same,binding signal,[3],"1.1 fold enrichment (6-mer frequency, TF over GST control)"
same,binding signal,[4],"1.07 fold enrichment (6-mer frequency, TF over GST control)"
same,binding signal,[5],"1.17 fold enrichment (6-mer frequency, TF over GST control)"
same,binding signal,[6],"1.01 fold enrichment (6-mer frequency, TF over GST control)"
same,binding signal,[7],"1.03 fold enrichment (6-mer frequency, TF over GST control)"
same,binding signal,[8],"1.12 fold enrichment (6-mer frequency, TF over GST control)"
same,binding signal,[9],"1.05 fold enrichment (6-mer frequency, TF over GST control)"
same,binding signal,[10],"1.01 fold enrichment (6-mer frequency, TF over GST control)"
